Laboratory results taken from PubChem BioAssay (EPA / NIEHS).
Active and inactive are the calls of the source. How the source made its calls: active means hit-call score of the fitted dose curve at least 0.9, where 1 is the maximum; inactive means score below 0.9.

Assays:
[1] = read-out: Interleukin-6 (IL6), IL6 (gene 3569); test: BSK_CASM3C_IL6: BioMAP Diversity Plus: CASM3C Assay for Interleukin-6 (IL6) Biomarker Activity for (AID 2283040); details: primary human coronary artery smooth muscle cells; actives raise or lower the signal
[2] = read-out: Tissue plasminogen activator (tPA), PLAT (gene 5327); test: BSK_BE3C_tPA: BioMAP Diversity Plus: BE3C Assay for Tissue plasminogen activator (tPA) Biomarker Activity (AID 2283041); details: primary human bronchial epithelial cells; actives raise or lower the signal;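 further: tPA level quantified by ELISA one day after compound addition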
How it was run: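 Using human lung primary bronchial epithelial cells, tPA was measured by ELISA 24 h after dosing; data fitted relative to DMSO.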

[3] = read-out: Interleukin-8 (IL8), CXCL8 (gene 3576); test: BSK_CASM3C_IL8: BioMAP Diversity Plus: CASM3C Assay for Interleukin-8 (IL8) Biomarker Activity (AID 2283042); details: primary human coronary artery smooth muscle cells; actives raise or lower the signal;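 further: IL-8 protein level quantified by ELISA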
[4] = read-out: Human Leukocyte Antigen - DR isotype (HLADR), HLA-DRA (gene 3122); test: BSK_CASM3C_HLADR: BioMAP Diversity Plus: CASM3C Assay for Human Leukocyte Antigen - DR isotype (HLADR) Biomarker Activity (AID 2283043); details: primary human coronary artery smooth muscle cells; actives raise or lower the signal;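 further: cell-surface HLA-DR protein level quantified by ELISA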
[5] = read-out: Macrophage colony-stimulating factor (MCSF), CSF1 (gene 1435); test: BSK_CASM3C_MCSF: BioMAP Diversity Plus: CASM3C Assay for Macrophage colony-stimulating factor (MCSF) Biomarker Activity (AID 2283044); details: primary human coronary artery smooth muscle cells; actives raise or lower the signal;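 further: M-CSF protein amount quantified by ELISA after 24 h exposure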
[6] = read-out: Low-density lipoprotein receptor (LDLR), LDLR (gene 3949); test: BSK_CASM3C_LDLR: BioMAP Diversity Plus: CASM3C Assay for Low-density lipoprotein receptor (LDLR) Biomarker Activity (AID 2283045); details: primary human coronary artery smooth muscle cells; actives raise or lower the signal;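 further: LDLR protein level on the cell surface quantified by ELISA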
[7] = read-out: Monocyte Chemoattractant Protein-1 (MCP1), CCL2 (gene 6347); test: BSK_CASM3C_MCP1: BioMAP Diversity Plus: CASM3C Assay for Monocyte Chemoattractant Protein-1 (MCP1) Biomarker Activity (AID 2283046); details: primary human coronary artery smooth muscle cells; actives raise or lower the signal;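 further: MCP-1 level quantified by ELISA 24 h after dosing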
[8] = BSK_CASM3C_Proliferation: Cell Proliferation Assessment in the BioMAP Diversity Plus: CASM3C Assay (AID 2283047); details: primary human coronary artery smooth muscle cells;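 further: sulforhodamine B total protein stain as relative cell number at 560 nm; sub-confluent cells exposed 48 h before staining; fitted both ways against DMSO so gain or loss of cell number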
[9] = read-out: Monokine induced gamma interferon (MIG), CXCL9 (gene 4283); test: BSK_CASM3C_MIG: BioMAP Diversity Plus: CASM3C Assay for Monokine induced gamma interferon (MIG) Biomarker Activity (AID 2283048); details: primary human coronary artery smooth muscle cells; actives raise or lower the signal;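 further: MIG protein level measured by ELISA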
[10] = read-out: serum amyloid A (SAA), SAA1 (gene 6288); test: BSK_CASM3C_SAA: BioMAP Diversity Plus: CASM3C Assay for serum amyloid A (SAA) Biomarker Activity (AID 2283049); details: primary human coronary artery smooth muscle cells; actives raise or lower the signal;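 further: SAA protein level quantified by ELISA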
[11] = BSK_CASM3C_SRB: Viability Assessment in the BioMAP Diversity Plus: CASM3C Assay (AID 2283050); details: primary human coronary artery smooth muscle cells;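 further: cells exposed to compound for 24 h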
[12] = read-out: Thrombomodulin, THBD (gene 7056); test: BSK_CASM3C_Thrombomodulin: BioMAP Diversity Plus: CASM3C Assay for Thrombomodulin Biomarker Activity (AID 2283051); details: primary human coronary artery smooth muscle cells; actives raise or lower the signal;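 further: thrombomodulin protein level measured by ELISA 24 h after dosing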
[13] = read-out: Tissue Factor, F3 (gene 2152); test: BSK_CASM3C_TissueFactor: BioMAP Diversity Plus: CASM3C Assay for Tissue Factor Biomarker Activity (AID 2283052); details: primary human coronary artery smooth muscle cells; actives raise or lower the signal;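 further: cell surface tissue factor protein level read by ELISA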
[14] = read-out: Interferon-gamma inducible Protein 10 (IP10), CXCL10 (gene 3627); test: BSK_hDFCGF_IP10: BioMAP Diversity Plus: hDFCGF Assay for Interferon-gamma inducible Protein 10 (IP10) Biomarker Activity (AID 2283053); details: primary human foreskin fibroblasts; actives raise or lower the signal
How it was run: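 Chemical-treated human skin fibroblasts (primary) were sampled at 24 h for IP-10 by ELISA. Both increases and decreases relative to DMSO were scored.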

[15] = read-out: Urokinase-type plasminogen activator receptor (uPAR), PLAUR (gene 5329); test: BSK_CASM3C_uPAR: BioMAP Diversity Plus: CASM3C Assay for Urokinase-type plasminogen activator receptor (uPAR) Biomarker Activity (AID 2283054); details: primary human coronary artery smooth muscle cells; actives raise or lower the signal;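 further: cell-surface uPAR protein level quantified by ELISA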
[16] = read-out: Vascular cell adhesion molecule 1 (VCAM1), VCAM1 (gene 7412); test: BSK_CASM3C_VCAM1: BioMAP Diversity Plus: CASM3C Assay for Vascular cell adhesion molecule 1 (VCAM1) Biomarker Activity (AID 2283055); details: primary human coronary artery smooth muscle cells; actives raise or lower the signal;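 further: VCAM-1 protein level quantified by ELISA on the cells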
[17] = read-out: Collagen III, COL3A1 (gene 1281); test: BSK_hDFCGF_CollagenIII: BioMAP Diversity Plus: hDFCGF Assay for Collagen III Biomarker Activity (AID 2283056); details: primary human foreskin fibroblasts; actives raise or lower the signal
How it was run: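 Human foreskin fibroblast primary cultures sampled 24 h after dosing; Collagen III quantified by ELISA. Signal fitted bidirectionally against DMSO baseline.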

[18] = read-out: Epidermal growth factor receptor (EGFR), EGFR (gene 1956); test: BSK_hDFCGF_EGFR: BioMAP Diversity Plus: hDFCGF Assay for Epidermal growth factor receptor (EGFR) Biomarker Activity (AID 2283057); details: primary human foreskin fibroblasts; actives raise or lower the signal
How it was run: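 Cell-based multiplexed assay in primary human foreskin fibroblasts. EGFR is read by ELISA 24 h after treatment and compared with DMSO controls.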

[19] = read-out: Interleukin-8 (IL8), CXCL8 (gene 3576); test: BSK_hDFCGF_IL8: BioMAP Diversity Plus: hDFCGF Assay for Interleukin-8 (IL8) Biomarker Activity (AID 2283058); details: primary human foreskin fibroblasts; actives raise or lower the signal
How it was run: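 Primary human foreskin fibroblasts (hDFCGF system) dosed with chemical; IL-8 measured by ELISA 24 hours later. Bidirectional curve fitting relative to DMSO baseline; cytotoxicity tracked in parallel cultures by SRB total protein staining.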

[20] = BSK_hDFCGF_Proliferation: Cell Proliferation Assessment in the BioMAP Diversity Plus: hDFCGF Assay (AID 2283059); details: primary human foreskin fibroblasts;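 further: curves fitted for both rise and fall of signal versus DMSO baseline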
How it was run: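 Steps: dose primary human dermal fibroblasts (foreskin); […] fix in 10% TCA; stain with 0.1% SRB; read 560 nm; fit gain or loss of signal against DMSO.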

Measured: AC50

O=C(OCCCCCOC(=O)c1ccccc1)c1ccccc1
inactive: all assays above

Cc1cc(NC(=O)C(=O)O)cc(C)c1Oc1ccc(O)c2c1CCC2
inactive: all assays above

CNC(=O)[C@H]1O[C@@H](n2cnc3c(NCc4cc(Cl)ccc4OCc4cc(C)no4)ncnc32)[C@H](O)[C@@H]1N
inactive: all assays above

CCCCCC(=O)O
inactive: all assays above

CC(CO)OC(C)CO (stereo not given) (tested in a mixture with another compound)
inactive: all assays above

CCNc1cccc(C)c1
inactive: all assays above

CNCc1cc(F)ccc1Oc1ccc(Cl)c(Cl)c1
active: [6] 13.8 µM | [8] 22 µM | [20] 23.8 µM
inactive: all other assays above

CCCCN(CCCC)CCCC
inactive: all assays above

CCCCCCCCCCCCCCCC
inactive: all assays above

CC(=O)C(C)=CC1C(C)=CCCC1(C)C (stereo not given)
inactive: all assays above

COc1cc(C=O)ccc1O
inactive: all assays above

Cc1cccc(Nc2cc(Cl)nc(SCC(=O)O)n2)c1C
inactive: all assays above

NCC1(Cc2noc(=O)[nH]2)CCCCC1
inactive: all assays above

CCOC(=O)C(C)(C)Oc1ccc(Cl)cc1
inactive: all assays above
